We go through 66 compounds from PubChem BioAssay AID1259349 (Broad Institute, 2017).

“And” between values parts separate entries of the source, which are not always exact repeats. Equal entries are not always repeated. The whole screen tested about 17,000 compounds, of which about 1,100 (6.5%) were called active. This is one part of a sample in which actives are shown more often than they occur.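 How the source made its calls: active means z-score of -3 or lower, meaning strong loss of probe binding signal; inactive means the rest.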 Some compounds were tested as several samples or in several runs, with calls that do not always agree.

Chain of Insulin-degrading enzyme (Homo sapiens) (P14735 42-1019 limits assumed): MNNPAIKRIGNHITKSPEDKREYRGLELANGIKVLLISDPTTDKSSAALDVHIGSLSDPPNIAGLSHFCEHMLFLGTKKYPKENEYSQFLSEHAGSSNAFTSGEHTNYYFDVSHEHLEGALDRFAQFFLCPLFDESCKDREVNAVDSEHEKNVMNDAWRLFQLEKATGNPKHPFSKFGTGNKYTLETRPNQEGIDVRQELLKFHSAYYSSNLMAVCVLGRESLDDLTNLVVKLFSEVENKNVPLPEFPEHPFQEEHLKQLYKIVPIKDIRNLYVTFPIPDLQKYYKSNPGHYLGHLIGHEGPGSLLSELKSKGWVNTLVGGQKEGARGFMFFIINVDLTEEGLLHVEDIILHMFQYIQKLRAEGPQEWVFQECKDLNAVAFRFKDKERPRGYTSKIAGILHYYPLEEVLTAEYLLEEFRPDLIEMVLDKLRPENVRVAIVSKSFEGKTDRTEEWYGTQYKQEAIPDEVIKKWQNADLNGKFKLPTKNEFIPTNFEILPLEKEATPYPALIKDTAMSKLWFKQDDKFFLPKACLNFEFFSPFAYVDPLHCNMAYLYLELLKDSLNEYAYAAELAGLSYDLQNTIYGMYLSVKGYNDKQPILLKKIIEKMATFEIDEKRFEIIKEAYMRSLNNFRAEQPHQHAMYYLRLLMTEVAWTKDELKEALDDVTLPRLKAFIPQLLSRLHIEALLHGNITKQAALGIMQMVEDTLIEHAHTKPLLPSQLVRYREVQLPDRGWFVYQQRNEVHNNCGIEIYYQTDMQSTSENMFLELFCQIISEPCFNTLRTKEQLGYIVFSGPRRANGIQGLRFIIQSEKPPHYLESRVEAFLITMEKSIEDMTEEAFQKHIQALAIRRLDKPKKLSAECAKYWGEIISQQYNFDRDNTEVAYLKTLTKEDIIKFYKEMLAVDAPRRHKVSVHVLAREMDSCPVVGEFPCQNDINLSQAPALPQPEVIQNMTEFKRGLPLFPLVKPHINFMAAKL

This assay addresses Insulin-degrading enzyme (Homo sapiens) (UniProt P14735). Description: displacers of FL-6b probe from IDE – biochemical, fluorescence anisotropy, probe displacement, primary screen (AID 1259349).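 Further: His-tagged human IDE residues 42-1019 made in E. coli with 30 nM FL-6b probe.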 The following applies: purified IDE, FL-6b probe fluorescence polarization; at 20 µM; stronger effect = lower value. A general note: Polarisation of emitted light reports the rotation of a fluorescent probe.
Consider `CN(C)C(=O)c1cccc(-c2ccc([C@H]3[C@H](CO)N4C(=O)CN(C(=O)C5CCCCC5)C[C@@H]34)cc2)c1`, for which the z-score was 1.54 (inactive).
With `COc1ccc2c3c([nH]c2c1)[C@H](CO)N(Cc1ccc(F)cc1)CC31CCN(Cc2ccccn2)CC1` the figure was -1.44 (inactive); with `COc1ccc(-c2ccc([C@H]3[C@H]4CN(C(=O)c5ccc6c(c5)OCO6)CCCCN4[C@H]3CO)cc2)cc1`, 0.126 (inactive).
With `CCS(=O)(=O)N1[C@H](C#N)[C@H](c2ccc(-c3cccc(F)c3)cc2)[C@@H]1CO` the figure was 0.519 (inactive); with `CCCC#Cc1ccc([C@H]2[C@H](CO)N3CCCCN(S(=O)(=O)CC)C[C@@H]23)cc1`, 3.45 (inactive).
With `COCC#Cc1ccc([C@@H]2[C@@H](CO)N3CCCCN(C(=O)COC)C[C@@H]23)cc1` the figure was 1.49 (inactive); with `O=C(Cc1ccccn1)N1CC(=O)N2[C@H](CO)[C@H](c3ccc(C#CCC4CCCC4)cc3)[C@@H]2C1`, 0.616 (inactive).
As to `N#C[C@H]1[C@@H](c2ccc(-c3ccccc3F)cc2)[C@H](CO)N1C(=O)c1ccccn1`, the z-score is -3.67 (active).
With `O=C(C1CCCCC1)N1CC(=O)N2[C@H](CO)[C@@H](c3ccc(-c4ccccc4F)cc3)[C@@H]2C1` the figure was -3.81 (active); with `C[C@@H]1CN([C@H](C)CO)C(=O)c2c(c3ccccc3n2C)-c2ccccc2CO[C@H]1CN(C)C(=O)[C@@H](Cc1ccccc1)N(C)C`, -1.45 (inactive).
With `Cc1cccc(-c2ccc([C@H]3[C@@H](CO)N4CCCCN(Cc5cncnc5)C[C@H]34)cc2)c1` the figure was -5.22 (active); with `O=C(c1cccc(F)c1)N1CCCCN2[C@H](CO)[C@H](c3ccc(C#CC4(O)CCCC4)cc3)[C@H]2C1`, 0.958 (inactive); with `CN(C)C(=O)c1cccc(-c2ccc([C@H]3[C@@H](CO)N4C(=O)CN(C(=O)C5CC5)C[C@@H]34)cc2)c1`, 3.52 (inactive).
With `COc1ccccc1C#Cc1ccc([C@H]2[C@@H](C#N)N(C(=O)C3CCCCC3)[C@@H]2CO)cc1` the figure was -7.41 (active).
Regarding `O=C(Nc1ccc(C(F)(F)F)cc1)N1[C@@H]2CNC[C@H]1C2c1ccc(-c2ccncc2)cc1` (stereo partly specified), the z-score is 3.1 (inactive) and 5.44 (inactive).
Next, `CC(=O)NC[C@H]1[C@@H](c2ccc(C#CC(C)C)cc2)[C@@H](CO)N1Cc1ccccn1`: -1.78 (inactive); `CS(=O)(=O)Nc1ccc2c(c1)[C@@H]1C[C@H](CC(=O)NCc3cc(F)ccc3F)O[C@@H](CO)[C@@H]1O2`: -0.994 (inactive); `O=C(C1CCCCC1)N1CC(=O)N2[C@H](CO)[C@@H](c3ccc(C#Cc4cccc(F)c4)cc3)[C@@H]2C1`: 1.96 (inactive).
Next, `O=C(c1ccccc1F)N1CC(=O)N2[C@H](CO)[C@@H](c3ccc(-c4cccnc4)cc3)[C@H]2C1`: -0.211 (inactive); `O=C1CCCCn2nncc2COC[C@@H](Cc2ccccc2)N1`: 0.104 (inactive); `OC[C@H]1[C@H](c2ccc(-c3cccc(F)c3)cc2)[C@@H]2CN(Cc3cncnc3)CCCCN12`: 0.665 (inactive).
For `O=C(C1CC1)N1CC(=O)N2[C@H](CO)[C@@H](c3ccc(-c4ccccc4F)cc3)[C@@H]2C1`, the z-score was -6.21 (active).
Next, `CCCNC(=O)N1CC(=O)N2[C@@H](CO)[C@H](c3ccc(-c4ccc(C)cc4)cc3)[C@@H]2C1`: -1.44 (inactive); `O=C1NCCCOCc2cn(nn2)CC[C@@H]1Cc1ccc(-c2ccccc2)cc1`: -0.0302 (inactive).
With `COc1ccc2c3c([nH]c2c1)[C@@H](CO)N(C(=O)C1CC1)CC31CCN(C(=O)c2ccncc2)CC1` the figure was 1.3 (inactive).
Turning to `CCC(=O)N1CC[C@H]2[C@@H]1c1cc(-c3ccc(C#N)cc3)ccc1N(C)[C@H]2CO`, the z-score is -0.903 (inactive).
With `O=C(CN1CCOCC1)N1C[C@@H]2N[C@H](C1)C2c1ccc(-c2ccncc2)cc1` (stereo partly specified) the figure was 0.193 (inactive).
Regarding `C[C@@H]1CN([C@H](C)CO)C(=O)CCCn2cc(nn2)CO[C@@H]1CN(C)C(=O)Nc1ccc2c(c1)OCO2`, the z-score was -0.664 (inactive).
With `O=S(=O)(Cc1ccccc1)N1CCCCN2[C@H](CO)[C@@H](c3ccc(-c4cncnc4)cc3)[C@H]2C1` the figure was 1.15 (inactive); with `COCC(=O)N1CCCCN2[C@H](CO)[C@H](c3ccc(-c4ccc(OC)cc4)cc3)[C@H]2C1`, -1.33 (inactive).
Next, `Cc1ccc(-c2ccc([C@H]3[C@H]4CN(S(=O)(=O)c5cccc(F)c5)CC(=O)N4[C@H]3CO)cc2)cc1`: 1.96 (inactive); `Cc1ccc(S(=O)(=O)Nc2ccc3c(c2)C(=O)N([C@H](C)CO)C[C@@H](C)[C@H](CN(C)S(=O)(=O)c2cccs2)OCCCC[C@@H](C)O3)cc1`: -0.652 (inactive); `O=S(=O)(c1ccccc1)N1C[C@@H]2[C@H](c3ccccc31)[C@H](CO)N2Cc1ccccn1`: 2.16 (inactive).
Next, `O=C(C1CCC1)N1C[C@@H]2N[C@H](C1)C2c1ccc(-c2cncnc2)cc1` (stereo partly specified): 0.446 (inactive); `Cc1cccc(-c2ccc(C3[C@H]4CNC[C@@H]3N4S(=O)(=O)c3ccccc3F)cc2)c1` (stereo partly specified): 5.33 (inactive) and 3.85 (inactive); `COc1ccc2c3c([nH]c2c1)[C@H](CO)N(C(=O)Nc1ccc(F)cc1)CC31CCN(CC2CCOCC2)CC1`: -0.0173 (inactive).
For `N#C[C@H]1[C@H](c2ccc(C#Cc3ccc(F)cc3)cc2)[C@@H](CO)N1C(=O)C1CCCC1`, the z-score was 6.39 (inactive).
Next, `N#C[C@H]1[C@@H](c2ccccc2-c2ccccc2F)[C@@H](CO)N1C(=O)C1CCC1`: -0.535 (inactive); `COc1ccc(CN(C)C[C@@H]2Oc3ccc(NC(=O)Nc4ccc5c(c4)OCO5)cc3CC(=O)N([C@H](C)CO)C[C@H]2C)cc1`: 1.72 (inactive); `Cc1ccccc1S(=O)(=O)N1C[C@H](O)COC[C@H]2O[C@H](CC(=O)N3CCCCC3)CC[C@@H]21`: -0.576 (inactive).
Take `N#C[C@H]1[C@@H](c2ccccc2C2=CCCCC2)[C@H](CO)N1C(=O)c1ccccn1`: the z-score is 0.206 (inactive).
Next, `CCC(=O)N1[C@@H](CO)[C@H](c2ccc(-c3cccc(F)c3)cc2)[C@@H]1CNC(C)=O`: 2.2 (inactive); `COc1ccccc1C#Cc1ccc([C@@H]2[C@@H](CO)N3CCCCN(S(C)(=O)=O)C[C@@H]23)cc1`: -10.2 (active).
As for `Cc1cccc(-c2ccc([C@@H]3[C@H](CO)N4CCCCN(Cc5ccncc5)C[C@@H]34)cc2)c1`, the z-score is -5.19 (active).
With `O=C1C[C@@H](c2ccccc2)C(=O)N[C@H](c2ccc(F)cc2)C/C=C\CCN1` the figure was 1 (inactive).
As for `C[C@@H]1CN([C@@H](C)CO)C(=O)c2cc(-c3ccc(C#N)cc3)cnc2O[C@@H]1CN(C)Cc1cccnc1`, the z-score is 0.499 (inactive).
Next, `O=C(c1ccccn1)N1CC2(C1)[C@@H](c1ccccc1)[C@@H](CO)N2C(=O)C1CCCCC1`: -4.56 (active); `CN(C)CC#Cc1ccc([C@H]2[C@H]3CN(S(=O)(=O)c4ccccc4F)CCCCN3[C@H]2CO)cc1`: 1.11 (inactive); `COc1ccccc1-c1ccc2c(c1)O[C@@H](CN(C)CC1CCOCC1)[C@H](C)CN([C@@H](C)CO)S2(=O)=O`: -0.56 (inactive).
With `N#Cc1cccc(-c2ccc(C3[C@H]4CNC[C@@H]3N4Cc3cncnc3)cc2)c1` (stereo partly specified), the z-score was 1.3 (inactive).
With `O=C(c1cccnc1)N1CC(=O)N2[C@H](C1)[C@H](c1ccc(-c3ccccc3F)cc1)[C@@H]2CO` the figure was -1.28 (inactive).
With `COc1ccccc1NC(=O)N1CC(=O)N2[C@H](C1)[C@H](c1ccc(C#Cc3ccccc3)cc1)[C@@H]2CO` the figure was -3.53 (active).
With `Cc1cccc(-c2ccc([C@@H]3[C@H](CO)N4CCCCN(C(=O)c5ccc6c(c5)OCO6)C[C@@H]34)cc2)c1`, the z-score was -4.42 (active).
Next, `COc1ccccc1NC(=O)N1CC(=O)N2[C@H](CO)[C@H](c3ccc(C#Cc4ccccc4)cc3)[C@H]2C1`: -2.66 (inactive); `N#C[C@@H]1[C@@H](c2ccc(-c3ccccc3)cc2)[C@@H](CO)N1C(=O)Cc1ccccc1`: 1.8 (inactive).
With `N#Cc1cccc(-c2ccc(C3[C@@H]4CNC[C@H]3N4)cc2)c1` (stereo partly specified) the figure was -0.64 (inactive); with `CNC[C@@H]1OCCCC[C@H](C)Oc2ccc(NC(=O)Nc3ccc(OC)cc3)cc2C(=O)N([C@H](C)CO)C[C@@H]1C`, 1.03 (inactive).
Next, `CC(C)CC#Cc1ccc([C@H]2[C@@H](CO)N3C(=O)CN(C(=O)CN4CCOCC4)C[C@H]23)cc1`: 2.46 (inactive); `CN(C)C(=O)c1cccc(-c2ccc(C3[C@@H]4CN(S(=O)(=O)c5ccc(F)cc5)C[C@H]3N4)cc2)c1` (stereo partly specified): 4.34 (inactive) and 3.12 (inactive); `COc1cccc(S(=O)(=O)N2[C@@H]3CNC[C@H]2C3c2ccc(-c3ccccc3OC)cc2)c1` (stereo partly specified): -0.496 (inactive) and -4.13 (active).
For `CNC[C@H]1OCCCC[C@@H](C)Oc2ccc(NS(=O)(=O)c3ccc(F)cc3)cc2C(=O)N([C@H](C)CO)C[C@H]1C`, the z-score was 0.482 (inactive).
Next, `COc1ccc(NC(=O)N2CC(=O)N3[C@H](CO)[C@@H](c4ccc(C#CCC5CCCC5)cc4)[C@H]3C2)cc1`: 2.81 (inactive).
Next, `CCC(=O)N(C)C[C@H]1[C@H](c2ccc(C3=CCCCC3)cc2)[C@@H](CO)N1C(C)=O`: 3.35 (inactive); `O=C(c1ccncc1)N1CCCCN2[C@H](CO)[C@@H](c3ccc(C#Cc4ccccn4)cc3)[C@H]2C1`: -2.35 (inactive); `CCCC#Cc1ccc([C@H]2[C@@H](CO)N3C(=O)CN(C(=O)c4ccncc4)C[C@H]23)cc1`: 0.281 (inactive).
Next, `N#C[C@H]1N[C@H](CO)[C@@H]1c1ccc(C#Cc2ccccc2F)cc1`: 0.0442 (inactive).
